± gives the standard deviation of the averaged measurements.
Key:
DLD1 [1] = test: cell viability (CellTiter-Glo) relative to plate median (fraction of plate median); higher = more viable cells; details: 5 µM; treatment time 24 h; reporter: 7TFP
Outline: (§1)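 For this screen, colorectal cancer cell lines carrying stable lentiviral TCF/Wnt firefly luciferase reporters, either 7TFP or TCF4/Wnt, were seeded into 384-well plates. A day's wait of 24 h preceded addition of library compounds at a final 5 µM, which stayed on the cells for 24 h. Firefly luciferase or CellTiterGlo luminescence, read on parallel plates, was normalised to the plate median per well, and the reported value is the mean of two independent replicates.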

HCT116 = test: as above; details: 5 µM; treatment time 24 h; reporter: TCF4/Wnt
Outline: as §1

SW480 [2] = test: as above; details: 5 µM; treatment time 24 h; reporter: 7TFP
Outline: as §1

DLD1 [3] = test: TCF/Wnt firefly luciferase reporter signal relative to plate median (fraction of plate median); higher = higher Wnt reporter signal; details: 5 µM; treatment time 24 h; reporter: 7TFP
Outline: as §1

SW480 [4] = test: as above; details: 5 µM; treatment time 24 h; reporter: 7TFP
Outline: as §1

SMILES	cell viability (DLD1 [1])	cell viability (HCT116)	cell viability (SW480 [2])	TCF/Wnt firefly luciferase reporter signal (DLD1 [3])	TCF/Wnt firefly luciferase reporter signal (SW480 [4])
CC1(C)S[C@@H]2[C@H](NC(=O)[C@H](C(=O)O)c3ccsc3)C(=O)N2[C@H]1C(=O)O	1.09 ± 0.092	1.045 ± 0.0071	1.03 ± 0.052	0.871 ± 0.069	1.075 ± 0.0071
O=c1c(-c2ccc(O)cc2)coc2cc(O)ccc12 [Daidzein (Biofocus)]	1.02 ± 0.03	1.16 ± 0.11	1.05 ± 0.057	1.11 ± 0.11	0.976 ± 0.091
Cc1ccc(S(=O)(=O)NC(=O)NN2CCCCCC2)cc1	0.911 ± 0.047	0.918 ± 0.018	0.968 ± 0.019	0.881 ± 0.071	0.998 ± 0.031
CCCCOc1cc(C(=O)NCCN(CC)CC)c2ccccc2n1	0.973 ± 0.011	0.926 ± 0.1	0.984	0.831 ± 0.05	0.964 ± 0.045
O=c1[nH]c(=O)n([C@H]2C[C@H](O)[C@@H](CO)O2)cc1C(F)(F)F	1.07 ± 0.042	1.03 ± 0.05	1.03 ± 0.014	0.818 ± 0.16	0.886 ± 0.013
Clc1ccc(COC(Cn2ccnc2)c2ccc(Cl)cc2Cl)cc1 (stereo not given)	0.944 ± 0.11	0.972 ± 0.0085	0.99 ± 0.029	0.936 ± 0.13	1.03 ± 0.074
N=C(N)N/N=C/c1c(Cl)cccc1Cl	0.976 ± 0.028	1.02 ± 0.042	1.02 ± 0.014	1.02 ± 0.021	1.05 ± 0.064
C[N+](C)(C)CCO.[Cl-]	0.975 ± 0.0071	1.01 ± 0.068	0.929 ± 0.045	1.03 ± 0.021	1.1 ± 0.042
CC(N)C(=O)OC(C)(C)Cc1ccc(Cl)cc1 (stereo not given)	1.11 ± 0.042	1.15 ± 0.064	1.02 ± 0.036	0.945 ± 0.013	0.879 ± 0.1
Nc1cc(N2CCCCC2)nc(N)[n+]1[O-]	1.01 ± 0.047	0.972 ± 0.054	1 ± 0.04	1.04 ± 0.11	0.943 ± 0.062
OCc1cccnc1	0.978 ± 0.088	1.05 ± 0.17	0.934 ± 0.016	0.988 ± 0.12	0.917 ± 0.017
O=C(O)Cc1ccccc1Nc1c(Cl)cccc1Cl	0.955 ± 0.078	0.938 ± 0.037	0.96 ± 0.032	0.95 ± 0.05	0.848 ± 0.13
Cc1c(N(C)CS(=O)(=O)O)c(=O)n(-c2ccccc2)n1C	1.04 ± 0.014	0.968 ± 0.035	1.06 ± 0.085	0.969 ± 0.059	1.04 ± 0.059
CCCC(=O)Nc1ccc(OCC(O)CNC(C)C)c(C(C)=O)c1 (stereo not given)	0.942 ± 0.11	0.966 ± 0.019	0.876 ± 0.1	0.957 ± 0.12	1.01 ± 0.035

— the supplement of paper PMC6522484
